Hits are enriched below; roughly 27% of the tested compounds scored in any of these assays.
CYP2C19 act: activators of human cytochrome P450 2C19; P33261; recombinant CYP2C19, luciferin-H EGE luminescence; stronger effect = higher value; 0 = fully inhibited enzyme, 1 = untreated enzyme; activation factor at 5 µM; 96,000 tested, under 10 active; AID 1025;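 active = activation factor of at least 2 at 5 µM in the primary screen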;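 also: 0 = wells with 2.5 mM tranylcypromine and 1 = vehicle-only wells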
PTK2B oligo ant: antagonists of human Pyk2 oligomerization; Q14289; Q293 cells, Pyk2 FERM NanoBiT luminescence; stronger effect = lower value; z-score (the deposit names both 25 µM and 10 µM); hit rate 0.83% among 99,000;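 active = Z-score of -3 or lower, scaled per plate to the spread of control and sample wells; inactive = z-score above -3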;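 also: negative z-score means lost luminescence so less FERM oligomerization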
CYP2C19 inh: human CYP2C19 inhibition; inhibition, % at 5 µM; CYP2C19 Supersomes, luciferin-H EGE luminescence, 30 min; P33261; hit rate 21% among 96,000;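 active = CYP2C19 inhibition above a set limit at 5 µM in the primary screen, cut at about 50% in these data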;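 also: plate controls were negative control wells for no effect and 2.5 mM tranylcypromine positive control for full effect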
Cav3 T inh: blocks human Cav3.2 T-type calcium channel. hit rate 4% among 100,000. O95180. Cav3.2-expressing cells, Fluo-4 calcium fluorescence FDSS; stronger effect = lower value. B-score at 10 µM;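 active = single-dose well whose peak fluorescence ratio is a statistical outlier from its plate by either plate-standardised score or position-corrected B-score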
CYP2C9 activ: increases human cytochrome P450 2C9 activity | recombinant CYP2C9, luciferin-H conversion, luminescence; stronger effect = higher value; factor 1 = untreated enzyme, 0 = blocked | activation factor at 5 µM | hit rate 1.4% among 96,000 | AID 1024 | P11712;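 active = activation factor of 2 or more for CYP2C9 at a 5 µM dose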;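 also: 0 = sulfaphenazole-blocked wells and 1 = vehicle-only wells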
Target sequence (P11712 whole entry, looked up): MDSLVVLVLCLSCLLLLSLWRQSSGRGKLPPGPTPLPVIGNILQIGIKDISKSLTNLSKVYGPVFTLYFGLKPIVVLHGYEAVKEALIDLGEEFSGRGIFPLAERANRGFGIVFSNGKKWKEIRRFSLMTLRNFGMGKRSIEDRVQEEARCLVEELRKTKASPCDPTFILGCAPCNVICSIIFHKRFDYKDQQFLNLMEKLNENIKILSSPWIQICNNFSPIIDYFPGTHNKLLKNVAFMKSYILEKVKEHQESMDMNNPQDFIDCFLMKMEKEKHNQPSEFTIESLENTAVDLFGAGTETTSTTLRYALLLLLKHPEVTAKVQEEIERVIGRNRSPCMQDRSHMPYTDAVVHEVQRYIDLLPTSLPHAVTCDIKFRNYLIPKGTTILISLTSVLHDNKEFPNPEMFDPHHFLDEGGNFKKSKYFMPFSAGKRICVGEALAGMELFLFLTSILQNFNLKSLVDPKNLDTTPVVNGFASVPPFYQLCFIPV
CYP2C9 inhib: human CYP2C9 inhibition | CYP2C9 Supersomes, luciferin-H conversion, luminescence | hit rate 20% among 96,000 | AID 777 | P11712 | inhibition, % at 5 µM;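 active = blocking of liver enzyme CYP2C9 beyond about 50% at 5 µM, limit read from the data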
Numbers without * were called inactive; · = not tested or not shown.

SMILES	CYP2C19 act	PTK2B oligo ant	CYP2C19 inh	Cav3 T inh	CYP2C9 activ	CYP2C9 inhib
CCOC(=O)N1CCC(n2c(SCC(=O)NCCC3=CCCCC3)nc3ccccc3c2=O)CC1	0.4	-1.06	58.3*	-5.13*	0.3	67.5*
CC1=C(C(=O)Nc2ccccc2C)C(c2ccc(C)o2)N2C(=O)CSC2=N1 (centres undefined)	0.9	1.71	9.9	-3.8	0.9	5.6
CC(C)[C@H](NC(=O)NCCc1ccc(Cl)cc1)C(=O)O	1	0.04	-4.3	1.44	0.9	11.5
CC1(C)NC(=O)N(CC(=O)Nc2nc(-c3ccc(F)cc3)cs2)C1=O	1	-1.01	0.0	·	1.6	-64.0
CC(C)CC(=O)NC(Nc1ccccc1F)C(Cl)(Cl)Cl (centres undefined)	0.5	-0.51	51.6*	·	0.4	57.8*
COc1ccccc1C1/C(=C(/O)c2ccccc2)C(=O)C(=O)N1CC(C)C (centres undefined)	1.1	-0.48	-10.0	-1.29	0.4	58.8*
CCCCCCCc1c(C)nc(N2CCOCC2)[nH]c1=O	0.5	-0.39	50.6*	0.0204	0.3	74.2*
Cc1ccc(OCc2nnc(SCC(=O)c3ccccc3)n2Cc2ccco2)cc1	0	-0.56	97.4*	-4.54*	0	95.1*
CC(C)CCC1CC(CSC(=N)N)OC1=O (centres undefined)	1	0.53	1.1	0.192	1.2	-17.3
CCOC(=O)c1cc2occc2n1CCCN1C(=O)c2ccccc2C1=O	0.8	-0.63	20.8	-1.39	0.1	86.7*
Cc1cc2n(n1)C(c1c[nH]c3ccccc13)Nc1ccccc1-2 (centres undefined)	0.8	-1.1	21.7	-0.379	0.2	81.2*
Cc1ccccc1Nc1nc(N)nc(CSc2nnnn2-c2ccccc2)n1	0.1	-2.19	87.6*	-0.00637	0.2	82.4*
CCO[C@H]1OC(C(=O)N2CCN(C)CC2)=C[C@@H](C)[C@@H]1CCCO	·	·	·	0.244	·	·
CCOC(=O)C1=C(C)NC2=C(C(=O)CC(C)(C)C2)C1c1coc2ccccc2c1=O (centres undefined)	·	-0.19	·	0.297	·	·
COc1ccc(S(=O)(=O)Cc2ccc(C(=O)N3CCN(C4CCCCC4)CC3)o2)cc1	1	·	1.8	-1.09	0.3	65.7*
CC1CCC(C(C)C)C(OC(=O)C[n+]2cccc(C(N)=O)c2)C1 (centres undefined)	0.8	0.19	20.8	1.57	0.9	10.0
O=C(O)CCCC(=O)NS(=O)(=O)c1ccc(Cl)cc1	1	-0.17	-2.4	-0.0523	0.9	11.7
CCN(CC)C(=O)CSC(=Nc1ccccc1F)NC#N	0.6	-0.91	43.7	1.29	0.6	36.2
CC(Sc1ccccc1)C(=O)Nc1ccccc1C(=O)N1CCOCC1 (centres undefined)	0.9	0.46	12.4	0.846	0.9	10.3
COCCn1c(C)cc(C(=O)COC(=O)c2ccc3ncsc3c2)c1C	0.7	1.19	28.6	-0.000443	2*	-98.7
N#C/C(=C/c1ccc(N2CCCCC2)o1)c1cccc(F)c1	0.8	-0.28	15.2	-5.6*	0.8	24.6
Nn1c(SCC(=O)Nc2ccc3c(c2)OCO3)nnc1-c1ccc(Cl)cc1	1.1	0.46	-13.0	-0.4	1	4.2
COc1ccc([N+](=O)[O-])cc1COc1cc(C)cc2oc(=O)cc(-c3ccccc3)c12	0.3	0.34	74.7*	-8.72*	0.1	91.7*
Cc1nn(C)cc1/C=N/NC(=O)C(C)(C)Oc1ccc(Cl)cc1	0.8	0.66	18.4	0.797	0.7	27.9
NC(=O)c1nn(-c2ccccc2)c(=O)cc1O	1.1	-0.12	-7.6	1.15	1.1	-6.5
Nc1cccc(-n2nncc2-c2ccccc2)c1	0.7	-0.17	31.3	0.511	1	0.1
Oc1ccccc1C1=Nc2ccccc2N=C(c2cccs2)C1	0.8	-1.08	23.2	-0.181	0.6	37.7
COc1ccccc1OCC(=O)N(Cc1nc(-c2ccccc2)no1)C1CCCCC1	0.5	-1.09	46.0	-8.13*	0.6	43.8

Source: PubChem (several laboratories)
